RORg inh: blocks mouse ROR gamma transcriptional activity | P51450 | Drosophila S2 Gal4-RORgamma UAS-luciferase reporter, 20 h | Potency, µM (highest dose often 53.6 µM), for the others: at the highest dose activity change, negative = inhibition, usual class: inhibitors | hit rate 5.4% among 310,000; further: nearly all actives have a fitted effect of over 60% in size
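Drosophila Schneider cells stably carrying a metallothionein-driven Gal4 DBD–ROR gamma fusion and a UAS-Photinus luciferase reporter were exposed to compound for 1 hr, then induced with copper sulfate (700 uM final) for 20 hr at ambient temperature before luminescence reading.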
TDP1 block: inhibitors of human tyrosyl-DNA phosphodiesterase TDP1; Potency, µM (doses to about 130 µM), for the others: at the top dose activity change, negative = inhibition, most hits filed as inhibitors; recombinant TDP1, AlphaScreen DNA substrate cleavage; hit rate 0.28% among 350,000; further: nearly all actives have a fitted effect of over 40% in size
Target sequence (Q9NUW8 whole entry, looked up): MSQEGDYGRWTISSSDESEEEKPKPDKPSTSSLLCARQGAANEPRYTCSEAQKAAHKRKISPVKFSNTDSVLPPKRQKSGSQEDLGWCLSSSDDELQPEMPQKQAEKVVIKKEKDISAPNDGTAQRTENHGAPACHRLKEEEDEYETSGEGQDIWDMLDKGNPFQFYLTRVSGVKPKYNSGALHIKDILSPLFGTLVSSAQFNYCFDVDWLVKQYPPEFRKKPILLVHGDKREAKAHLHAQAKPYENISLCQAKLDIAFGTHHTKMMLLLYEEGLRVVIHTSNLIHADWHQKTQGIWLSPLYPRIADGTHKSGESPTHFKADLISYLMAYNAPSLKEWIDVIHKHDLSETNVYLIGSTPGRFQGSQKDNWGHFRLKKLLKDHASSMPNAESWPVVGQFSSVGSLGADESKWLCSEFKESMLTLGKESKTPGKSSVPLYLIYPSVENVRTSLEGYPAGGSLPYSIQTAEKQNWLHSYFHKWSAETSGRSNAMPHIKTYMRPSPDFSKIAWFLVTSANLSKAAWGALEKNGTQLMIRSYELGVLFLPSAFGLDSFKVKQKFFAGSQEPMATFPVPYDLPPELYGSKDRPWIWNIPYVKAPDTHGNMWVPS
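Tdp1 1 nM final; 15 min RT w/ cpd; substrate 15 nM, 5 min; beads 10 ug/ml, 10 min; AlphaScreen read. Neg ctrl: no enzyme.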
VP16 counter: inhibits Gal4-VP16 luciferase reporter, ROR gamma counter-screen; Drosophila S2 Gal4-VP16 UAS-luciferase, luminescence, 20 h; Potency, µM (series often up to 53.6 µM), without a hit: at the top dose activity, negative = inhibition, actives largely listed as inhibitors; hit rate 3.5% among 310,000; AID 2546;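 further: Gal4-VP16 expression switched on by copper sulfate through the metallothionein promoter; nearly all actives have a fitted effect of over 50% in size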
TDP1 cell CPT: DT40-hTDP1 cell growth loss with CPT. chicken DT40 Tdp1-/-;hTDP1 cells + 20 nM CPT, ATP luminescence, 48 h. AID 686979. Potency, µM (doses to about 46.2 µM), for inactives: at the top dose activity change, negative = growth inhibition, actives largely listed as inhibitors. hit rate 12% among 420,000; further: nearly all actives have a fitted effect of over 55% in size
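Chicken DT40 Tdp1-/- cells complemented with human TDP1, 400 cells/well, exposed to compounds plus 20 nM camptothecin for at least 48 h at 37 C; viability read as ATP content by CellTiter-Glo luminescence.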
DT40 TDP1 no CPT: qHTS for Inhibitors of human tyrosyl-DNA phosphodiesterase 1 (TDP1): qHTS in cells in absence of CPT; DT40 Tdp1-/- hTDP1 cells, no CPT, ATP luminescence, 48 h; Potency, µM (titrated, usually from 46.2 µM), for inactives: at the top dose activity change, negative = growth inhibition, usual class: inhibitors; hit rate 15% among 420,000; AID 686978, 2013; further: nearly all actives have a fitted effect of over 55% in size
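Stably hTDP1-transfected Tdp1-null chicken DT40 cells were treated with library compounds minus camptothecin and grown for at least 48 hr at 37 °C, after which cellular ATP was quantified by luminescence.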
Active calls of the source: *; [ ] = another dose, or the depositor's remark. Compounds with a hit are over-represented: about 19% of the library has one in this group of screens. The call rests on the fitted dose curve; in most records, active means well fitted curve in the direction sought with a large enough effect; inconclusive means small, poorly fitted or top-dose-only effect, or another doubt; inactive means no such curve, though single readings can be large; an effect the other way counts as inactive or inconclusive. On the % scale 0 is the no-effect control and ±100 the full control effect; potency means the concentration at half of the fitted maximal effect.

For CCCOc1ccc(NC(=O)CC2C(=O)N(c3ccc(F)cc3)C(=O)N2CC(C)C)cc1 (stereo not given) the results were TDP1 block 2.8%, TDP1 cell CPT inconclusive and DT40 TDP1 no CPT inconclusive.
`O=S(=O)(c1cccc2c(S(=O)(=O)N3CCCC3)cccc12)N1CCCC1` gave RORg inh inconclusive, TDP1 block 2.3%, VP16 counter -7.0%, TDP1 cell CPT inconclusive and DT40 TDP1 no CPT 16.4µM*.
`N#C/C(=C(/O)COC(=O)Cc1c[nH]c2ccccc12)c1nc2ccccc2[nH]1` gave RORg inh 10µM*, TDP1 block 10.0%, VP16 counter inconclusive, TDP1 cell CPT -17.5% and DT40 TDP1 no CPT -16.2%.
Cc1ccc([C@H]2C[C@@H](O)[C@H](n3cc(-c4ccc(F)cc4)nn3)CN2C(=O)c2cccs2)cc1 was read as TDP1 cell CPT inconclusive and DT40 TDP1 no CPT 14.6µM*.
Cc1cc(-c2ccnc(-n3ncc(C(=O)NCC(C)(C)N4CCOCC4)c3C)n2)c(C)s1 was read as TDP1 cell CPT 3.6%[9.04 µM] and DT40 TDP1 no CPT -8.8%.
`CCN1CCSc2ccc(C(=O)NC(C)c3ccccc3)cc21` (stereo not given) gave TDP1 block 6.4%, TDP1 cell CPT 18.4µM* and DT40 TDP1 no CPT 23.1µM*.
`Cc1cc(F)ccc1S(=O)(=O)N1CCCCC1CCNC(=O)C(=O)NCc1ccccn1` (stereo not given) gave TDP1 block 11.6%, TDP1 cell CPT inconclusive and DT40 TDP1 no CPT 16.4µM*.
For O=c1c(-c2cccs2)nc2cnc(Oc3ccccc3)nc2n1C1CC1 the results were RORg inh 17.5%, VP16 counter 6.1%, TDP1 cell CPT inconclusive and DT40 TDP1 no CPT inconclusive.
Screening COc1c(S(=O)(=O)N2CCCCC2)ccc2c(S(=O)(=O)N3CCCCC3)cccc12 returned TDP1 cell CPT 16.4µM* and DT40 TDP1 no CPT 23.1µM*.
CN(c1ccccc1)S(=O)(=O)c1ccc(Cl)c(C(=O)Nc2ccc(-c3nc4ccccc4[nH]3)cc2)c1 was read as RORg inh inconclusive, TDP1 block 1.1%, VP16 counter -1.0%, TDP1 cell CPT 18.4µM* and DT40 TDP1 no CPT 18.4µM*.
Screening COc1ccc(CNC(=O)C2CCN(c3nnc(-n4cccc4CNc4ccc(C)cc4)s3)CC2)c(OC)c1 returned TDP1 block 1.0%, TDP1 cell CPT 16.4µM* and DT40 TDP1 no CPT 13µM*.
For CCOc1ccc(-c2c(C)sc3nc[nH]c(=O)c23)cc1 the results were RORg inh 25.2%[1.91 µM], VP16 counter 1.4%, TDP1 cell CPT inconclusive and DT40 TDP1 no CPT 16.4µM*.
For Cc1ccccc1OCC(=O)OCC(=O)c1ccc(OCc2ccccc2)cc1 the results were RORg inh 2.7%, TDP1 block 5.5%, VP16 counter -24.4%, TDP1 cell CPT -6.2% and DT40 TDP1 no CPT 1.8%.
Screening Fc1ccc(-c2ccc3c(c2)C2CC3CCN2Cc2ccc3c(c2)OCO3)cc1 (stereo not given) returned TDP1 cell CPT inconclusive and DT40 TDP1 no CPT 16.4µM*.
`Cc1cccc(NC(=S)N2CCN(c3ccc(F)cc3)CC2)c1` gave RORg inh 8.91µM*, TDP1 block -2.5%, VP16 counter inconclusive, TDP1 cell CPT -16.7% and DT40 TDP1 no CPT inconclusive.
CN(C)C(=O)c1cc(C(=O)c2ccc(F)cc2F)c[nH]1 was read as RORg inh 23.1%, VP16 counter -1.1%, TDP1 cell CPT 18.2% and DT40 TDP1 no CPT -21.9%.
For Cc1cccc(Nc2sc(C(=O)c3cc4cc(Cl)ccc4o3)c(N)c2C#N)c1 the results were RORg inh -2.8%, TDP1 block 2.9%, VP16 counter -8.1%, TDP1 cell CPT -3.3% and DT40 TDP1 no CPT 3.5%.
`CCOc1ccc(Oc2cc(NC(=O)c3ccco3)cc([N+](=O)[O-])c2)cc1` gave RORg inh inconclusive, TDP1 block 2.0%, VP16 counter inconclusive, TDP1 cell CPT -21.7% and DT40 TDP1 no CPT 16.4µM*.
Cc1[nH]c2ccccc2c1C(C#N)(C#N)C1C(=O)c2ccccc2C1=O was read as RORg inh inconclusive, TDP1 block 11.2%, VP16 counter 1.0%, TDP1 cell CPT 2.06µM* and DT40 TDP1 no CPT 2.06µM*.
Screening CCc1cc(-c2n[nH]c(C)c2-c2ccc3c(c2)OCCO3)c(O)cc1O returned RORg inh 12.6µM*, TDP1 block 16.3% and VP16 counter inconclusive.
`Cc1c(Cl)c(-c2n[nH]c(=S)n2-c2ccccc2)nn1C` gave RORg inh -44.6%, TDP1 block -1.1%, VP16 counter inconclusive, TDP1 cell CPT 4.1% and DT40 TDP1 no CPT -8.1%.
Screening COc1cc2c(cc1OC)C(c1ccc(-c3ccccc3Cl)o1)=NCC2 returned RORg inh 11.2µM*, TDP1 block 7.1%, VP16 counter 11.2µM*, TDP1 cell CPT 6.51µM* and DT40 TDP1 no CPT 2.31µM*.
O=Cc1c[nH]c2ccccc12 was read as TDP1 block -0.5%.
`Cc1cccc(C)c1NC(=O)C(NC=O)c1ccccc1Cl` (stereo not given) gave RORg inh -4.9%, TDP1 block 3.8%, VP16 counter 0.6%, TDP1 cell CPT -14.2% and DT40 TDP1 no CPT -21.8%.
`Cc1ccc2nc(-c3ccco3)c(Nc3ccccc3)n2c1` gave RORg inh inconclusive, TDP1 block 0.8%, VP16 counter 12.0%, TDP1 cell CPT inconclusive and DT40 TDP1 no CPT inconclusive.
`CCOc1ccccc1CNC(=O)c1ccc2c(c1)N(CC)CCS2` gave RORg inh 30.6%, TDP1 block 4.9%, VP16 counter -5.4%, TDP1 cell CPT 14.6µM* and DT40 TDP1 no CPT 9.2µM*.
`COc1ccc(N(C)C(=O)c2cc3c(s2)-c2c(C)cccc2OC3)c(OC)c1` gave RORg inh 19.3%, TDP1 block 5.2%, VP16 counter -1.7%, TDP1 cell CPT inconclusive and DT40 TDP1 no CPT 20.6µM*.
CC1(C)COC(c2coc3ccccc3c2=O)OC1 was read as RORg inh 9.5%, TDP1 block 0.0%, VP16 counter -11.8%, TDP1 cell CPT 8.7% and DT40 TDP1 no CPT -6.6%.
`O=C(NC1CCCCC1)C(c1ccnc2ccccc12)N1CCOCC1` (stereo not given) gave TDP1 cell CPT -27.4% and DT40 TDP1 no CPT -15.7%.
Screening CCCCCCN1C[C@H](O)[C@@H](n2cc(-c3ccc(F)cc3)nn2)C[C@@H]1c1ccc(Cl)cc1 returned TDP1 cell CPT inconclusive and DT40 TDP1 no CPT 18.4µM*.

Screening results as filed in PubChem.
